Molecules are shown by their SMILES. Hit rate of the full screen: of about 340,000 compounds, about 270 (0.079%) were called active. What follows is part of a selection rich in actives, with near analogues and random picks from the rest. Values without a mark were called inactive.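 How the source made its calls: active means activation above a cutoff set at the mean over all compounds plus 3 SD (cut at about 18% in these data); inactive means the rest.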

The target in this experiment is cAMP-dependent protein kinase catalytic subunit beta (Homo sapiens) + cAMP-dependent protein kinase type II-beta regulatory subunit (Homo sapiens) (UniProt P22694+P31323). Description: compounds dissociating PKAc from R2B subunit – biochemical, fluorescence polarization, Cy5-IP20, human, primary screen (AID 504700).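 Further: higher means more holoenzyme dissociation and a rise in polarization.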 The note with it: PKA-R2B holoenzyme dissociation, at 11.4 µM, hits give high values, 0% DMSO only, 100% 113 µM cGMP, R2B truncated from residue 108, S112A mutant. Background: Polarisation of emitted light reports the rotation of a fluorescent probe.
Chain of cAMP-dependent protein kinase catalytic subunit beta (Homo sapiens) + cAMP-dependent protein kinase type II-beta regulatory subunit (Homo sapiens) (P31323 whole entry, looked up, other chains not shown, the tested form may be a part): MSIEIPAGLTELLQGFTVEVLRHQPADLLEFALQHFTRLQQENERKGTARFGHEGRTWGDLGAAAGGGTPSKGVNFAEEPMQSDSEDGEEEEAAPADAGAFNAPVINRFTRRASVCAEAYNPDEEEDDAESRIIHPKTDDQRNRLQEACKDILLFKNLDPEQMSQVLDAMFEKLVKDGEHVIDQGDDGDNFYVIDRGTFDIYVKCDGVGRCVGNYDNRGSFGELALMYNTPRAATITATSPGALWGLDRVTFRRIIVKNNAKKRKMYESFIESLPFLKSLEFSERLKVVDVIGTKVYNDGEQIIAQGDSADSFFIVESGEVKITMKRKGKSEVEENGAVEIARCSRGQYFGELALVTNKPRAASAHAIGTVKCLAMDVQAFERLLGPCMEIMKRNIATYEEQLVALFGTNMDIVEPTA
Consider `C[C@@H]1CN([C@@H](C)CO)C(=O)c2cc(NS(C)(=O)=O)ccc2O[C@@H](C)CCCCO[C@H]1CN(C)C(=O)Nc1ccc2c(c1)OCO2`, for which the activation was 3.71%.
For `C[C@H]1NS(=O)(=O)c2cc(Cl)ccc2O[C@@H]1c1ccccc1`, the activation was -0.08%.
For `COC(=O)C[C@H]1C[C@@H]2c3cc(N(C)C)ccc3O[C@@H]2[C@H](CO)O1` the value was 5.15%; for `COc1ccc(C(C)(C)C)cc1NC(=O)CN(C)C1=NS(=O)(=O)c2ccccc21`, -0.8%.
As to `O=C(c1ccccc1)N1CCN(c2cc(-c3ccccc3)nc3cc(-c4cccc(Cl)c4)nn23)CC1`, the activation was -2.44%.
The value for `C[C@H]1Cn2cnc(C(=O)N[C@@H](Cc3c[nH]c4ccccc34)C(=O)OC(C)(C)C)c2C(=O)N1` was -2.27%; that for `CC1=C(C(=O)N2CCOCC2)CC(CC(=O)NCc2ccco2)C(=O)N1Cc1ccc(F)cc1` (centres undefined) was -2.68%.
With `O=C(CCCN1C(=O)c2cccc3cccc(c23)C1=O)N1CCN(Cc2ccc3c(c2)OCO3)CC1`, the activation is 18.8% (active).
On to `CCOC(=O)c1cc(-c2sc(NC(=O)c3ccccc3)nc2C)n(CCO)n1`, for which the activation is -2.07%.
For `CCC1NC(=O)c2cccnc2-n2c1nc1ccc(C)cc1c2=O` (centres undefined) the value was 2.84%; for `O=C(Nc1ccc2c(c1)[C@@H]1C[C@@H](CC(=O)N3CCCCC3)O[C@@H](CO)[C@@H]1O2)NC1CCCCC1`, -11.6%.
Take `Cc1cccc(C(=O)NC2CCN(CC(=O)Nc3cccc(Cl)c3)CC2)c1`: the activation was -3.65%.
The value for `C[C@H]1CN([C@@H](C)CO)C(=O)c2cc(C3=CCCCC3)cnc2O[C@@H]1CN(C)C(=O)Cc1ccccc1` was 4.23%.
Turning to `Cc1ccc(NC(=O)c2ccco2)cc1`, the activation is 4.37%.
The value for `O=C(NCc1ccccc1)C1CNCC(C(=O)NCc2ccccc2)C1` (centres undefined) was 9%; that for `Nc1cccc(OCCCCCOc2cccc(N)c2)c1` was 5.43%.
For `CCC(C)(C)NC(=O)CN(C(=O)CCC(=O)Nc1nccs1)c1ccc2c(c1)OCO2` the value was 6.11%; for `COC(=O)C[C@H]1C[C@@H]2c3cc(NC(=O)Nc4ccccc4)ccc3O[C@@H]2[C@@H](CO)O1`, 6.99%.
Turning to `O=C(c1ncn2c1c(=O)[nH]c1ccccc12)N1CCc2ccccc2C1`, the activation was 0.26%.
Turning to `COc1ccc([N+](=O)[O-])cc1C1NN=C(c2cccc3ccccc23)S1` (centres undefined), the activation was 20.8% (active).
As to `S=C(NN=Cc1ccccn1)Nc1ccccn1`, the activation was 12.6%.
As for `CCOc1ccc(NS(=O)(=O)c2ccc(C(=O)NCC3CCCO3)cc2)cc1` (centres undefined), the activation was -2.2%.
Consider `Cn1c(=O)cc(OCCCC(=O)N2CCN(Cc3ccc4c(c3)OCO4)CC2)c2ccccc21`, for which the activation was -7.18%.
Regarding `COc1ccc(S(=O)(=O)N2CCCCC2)cc1C(=O)NC1CCS(=O)(=O)C1` (centres undefined), the activation is -9.4%.
